Test results from PubChem BioAssay (NCI).
This is part of a sample that, as a whole, favours compounds with a hit. Of some 83,000 tested, about 20% had one in any assay.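 Note: values are percent growth. 100 is the growth of untreated cells, values between 100 and 0 indicate rising inhibition; between -100 and 0 indicates cell death.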 Unmarked numbers belong to inactive results. The source made the active and inactive calls. How the source made its calls: active means growth percent below 10; inactive means the rest.

Tested on: HL-60(TB) leukemia
Assay: NCI-60 one-dose screen, 48 h (100 = growth as untreated, 0 = no growth, -100 = all killed)
Conditions: 10 µM unless noted

SMILES	growth
CCC(=O)Sc1ccccc1C(=O)Nc1ccc(Cl)cc1	37.6%
O=C(/C=C/C12c3ccccc3C(c3ccccc31)C1C(=O)N(c3ccccc3)C(=O)C12)c1ccc(Cl)cc1 (stereo not given)	10.7%
COc1ccc(N2CCN(CC(=O)N3CCN(c4nnc(-c5ccccc5)c(-c5ccccc5)n4)CC3)CC2)cc1	-36.3% (active)
NCCn1cc(-c2nc(-c3c[nH]c4ncccc34)cs2)c2cc(F)ccc21	62%
COc1cccc(Oc2ccccc2NC(=O)CNC(=O)c2cccc3ccccc23)c1	-25.2% [5 µM] (active)
N=C(N)c1ccc(-c2ccc(-c3ccc(Cl)c(Cl)c3)o2)nc1	15.1%
C=CCOC(=O)C(=O)OCC=C	68.7%
N#Cc1ccc(OC(=O)Nc2ccc(Cl)c(Cl)c2)cc1	64.2%
CC(C)=CCc1cc(O)cc2c1OC(C=C(C)C)C1=C2C(=O)C2=C(NCCS2(=O)=O)C1=O (stereo not given)	-35.7% (active)
Cc1cc(C)on1	76.3%
CCOC(=O)Nc1ccc(C(=O)/C=C/c2ccccc2)cc1	45.4%
O=C(NCc1ccc(F)cc1)C1CN(c2ccc(Cl)cc2)N(c2ccc(Cl)cc2)C1=O (stereo not given)	43.6%
N#Cc1cc(-c2nc3ccccc3s2)c(=O)n(NS(=O)(=O)c2ccccc2)c1N	103%
NNCCc1ccc(NC(=O)CCCc2ccc(C(=O)Nc3ccccc3N)cc2)cc1	32.6%
CCn1c2ccccc2c2ccc(C(C)=O)cc21	118%
